The subject of this experiment is HFF. As to the kind of experiment: cell viability relative to DMSO control; higher = less cytotoxic. Particulars: 1 µM; 72 h. Here is the method: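 Single-dose cytotoxicity screen of the MMV Pandemic Response Box at 1 uM on human foreskin fibroblasts (HFF), 72 h at 37 C. Viability measured by MTT (OD 550 nm) and normalised to the DMSO control (% survival).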

As for `O=C(Nc1[nH]c(=O)ncc1F)c1ccccc1`, the cell viability came to 64.8%.

`Cc1cc(NS(=O)(=O)c2ccc(-c3ccc(F)cc3F)cc2)no1` displayed a cell viability of 69.4%.

In the case of `Oc1ccc(NCc2ccccc2OCc2ccccc2)cc1`, the cell viability turned out to be 70.1%.

The molecule `Cc1ncc([N+](=O)[O-])n1CC(O)CN1CCOCC1` (stereo not drawn) displayed a cell viability of 61.1%.

As for `CC(C)c1ccc(COc2cccc(-c3cc([S+](C)[O-])c(C#N)c(=O)[nH]3)c2)cc1` (stereo not drawn), the cell viability came out at 76.9%.

`CC#C[C@]1(O)CC[C@H]2[C@@H]3CCC4=CC(=O)CCC4=C3[C@@H](c3ccc(N(C)C)cc3)C[C@@]21C` displayed a cell viability of 52%.

Turning to `C[C@H](c1cccc2ccccc12)N(C)Cc1ccccc1`, the cell viability amounted to 65.7%.

In turn, `COc1ccc2cc3[n+](cc2c1OCCN(CCn1cncn1)Cc1ccc(F)cc1F)CCc1cc2c(cc1-3)OCO2` registered a cell viability of 61.3%.

Consider `Oc1cc(-c2cccc3ccccc23)[nH]n1`, for which the cell viability was determined as 66.8%.

For the molecule `c1ccc(Cn2c(-c3ccccn3)nc3ccccc32)cc1`, the cell viability is 63.2%.

Turning to `CC(C)(C)c1ccc(Oc2ccc(N)cc2)cc1`, the cell viability turned out to be 68.3%.

Molecule `CCc1cc(CCC(=O)Nc2ccccc2O)c(O)nc1C` showed a cell viability of 71.2%.

Molecule `CC(C)Oc1ccc(-c2nc(-c3cccc4c3CC[C@@H]4NCCO)no2)cc1C#N` returned a cell viability of 65.4%.

In the case of `FC(F)(F)c1cc(C(F)(F)F)c2ccc3nc(-c4nnco4)cn3c2n1`, the cell viability was determined as 67.3%.

Molecule `COc1ccc(C[C@@H](C)[C@@H](C)Cc2ccc(OC)c(OC)c2)cc1OC` displayed a cell viability of 65.2%.

For the molecule `CC1(C)C[C@H]1C(=O)N/C(=C\CCCCSC[C@@H](N)C(=O)O)C(=O)O`, the cell viability worked out at 71.5%.

For `COc1ccc(COc2cc3oc(=O)c4cc(C(C)O)ccc4c3cc2OC)cc1` (stereo not drawn), the cell viability is 57.3%.

In turn, `N=c1n(CCN2CCCCC2)c2ccccc2n1CC(O)COc1ccc(Cl)cc1Cl` (stereo not drawn) displayed a cell viability of 81.4%.
